Assays:
Histone H2B type 1-M = Histone H2B type 1-M (UniProt Q99879); assay: cross-link between two proteins; cross-linking mass spectrometry
Histone deacetylase 1 [1] = biological target: Histone deacetylase 1 (UniProt Q13547); assay: as above
[2] = biological target: Histone-lysine N-methyltransferase 2A (UniProt Q03164); assay: as above
[3] = biological target: Histone-lysine N-methyltransferase, H3 lysine-36 specific (UniProt Q96L73); assay: as above
[4] = biological target: Keratin, type I cytoskeletal 10 (UniProt P13645); assay: as above
[5] = biological target: KxDL motif-containing protein 1 (UniProt Q9BQD3); assay: as above
[6] = biological target: Lymphatic vessel endothelial hyaluronic acid receptor 1 (UniProt Q9Y5Y7); assay: as above
[7] = biological target: Melanoma inhibitory activity protein 2 (UniProt Q96PC5); assay: as above
Chain of Melanoma inhibitory activity protein 2 (Q96PC5 whole entry): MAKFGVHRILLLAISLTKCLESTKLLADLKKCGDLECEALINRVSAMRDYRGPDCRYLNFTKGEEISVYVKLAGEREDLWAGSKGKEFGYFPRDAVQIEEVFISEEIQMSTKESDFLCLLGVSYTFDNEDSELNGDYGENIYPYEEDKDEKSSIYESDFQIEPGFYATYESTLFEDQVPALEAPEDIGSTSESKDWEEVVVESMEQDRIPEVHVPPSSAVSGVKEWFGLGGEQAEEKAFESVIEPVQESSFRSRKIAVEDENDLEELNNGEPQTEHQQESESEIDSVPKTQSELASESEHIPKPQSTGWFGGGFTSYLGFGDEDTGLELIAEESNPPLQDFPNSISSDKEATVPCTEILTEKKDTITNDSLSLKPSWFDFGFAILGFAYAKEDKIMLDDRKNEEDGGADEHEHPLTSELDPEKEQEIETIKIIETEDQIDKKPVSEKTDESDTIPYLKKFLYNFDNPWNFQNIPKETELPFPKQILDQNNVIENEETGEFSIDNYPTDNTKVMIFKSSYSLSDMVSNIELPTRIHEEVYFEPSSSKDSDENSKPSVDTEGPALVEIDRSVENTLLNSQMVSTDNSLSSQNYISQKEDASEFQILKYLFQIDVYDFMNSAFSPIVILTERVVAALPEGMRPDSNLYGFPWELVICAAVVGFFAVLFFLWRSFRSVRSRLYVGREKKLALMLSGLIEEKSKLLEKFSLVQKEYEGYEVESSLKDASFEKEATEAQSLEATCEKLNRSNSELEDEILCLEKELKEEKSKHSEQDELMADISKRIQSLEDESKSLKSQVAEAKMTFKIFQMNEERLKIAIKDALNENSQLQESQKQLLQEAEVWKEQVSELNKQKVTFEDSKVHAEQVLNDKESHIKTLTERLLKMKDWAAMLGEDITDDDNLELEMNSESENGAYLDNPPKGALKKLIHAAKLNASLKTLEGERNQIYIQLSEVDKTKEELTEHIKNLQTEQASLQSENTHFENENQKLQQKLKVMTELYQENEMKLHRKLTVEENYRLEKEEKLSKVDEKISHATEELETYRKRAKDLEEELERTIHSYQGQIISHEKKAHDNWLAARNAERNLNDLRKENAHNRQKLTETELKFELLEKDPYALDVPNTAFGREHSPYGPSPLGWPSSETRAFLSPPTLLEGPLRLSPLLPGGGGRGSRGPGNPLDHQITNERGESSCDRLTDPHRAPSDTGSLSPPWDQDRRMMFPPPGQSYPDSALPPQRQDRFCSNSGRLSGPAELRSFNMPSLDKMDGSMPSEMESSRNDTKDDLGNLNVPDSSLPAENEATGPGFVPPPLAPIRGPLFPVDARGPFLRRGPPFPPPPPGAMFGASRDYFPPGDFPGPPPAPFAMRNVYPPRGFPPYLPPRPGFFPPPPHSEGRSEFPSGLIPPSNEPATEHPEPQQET

Zinc finger protein DPF3 = Zinc finger protein DPF3 (UniProt Q92784); assay: as above
[8] = biological target: Metastasis-associated protein MTA3 (UniProt Q9BTC8); assay: as above
[9] = biological target: Methyl-CpG-binding domain protein 2 (UniProt Q9UBB5); assay: as above
Chain of Methyl-CpG-binding domain protein 2 (Q9UBB5 whole entry, the tested form may be a part): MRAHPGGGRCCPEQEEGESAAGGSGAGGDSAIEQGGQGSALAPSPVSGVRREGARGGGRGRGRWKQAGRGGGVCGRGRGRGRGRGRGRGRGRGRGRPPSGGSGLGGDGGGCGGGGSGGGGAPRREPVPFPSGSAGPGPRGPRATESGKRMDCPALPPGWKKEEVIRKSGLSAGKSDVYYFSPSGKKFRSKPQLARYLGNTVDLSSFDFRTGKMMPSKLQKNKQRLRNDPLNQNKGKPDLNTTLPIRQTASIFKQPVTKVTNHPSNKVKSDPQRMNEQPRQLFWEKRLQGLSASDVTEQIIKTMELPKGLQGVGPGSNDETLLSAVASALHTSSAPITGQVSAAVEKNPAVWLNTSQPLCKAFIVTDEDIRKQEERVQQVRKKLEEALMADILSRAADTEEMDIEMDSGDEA

Protein DOP1B = Protein DOP1B (UniProt Q9Y3R5); assay: as above
[10] = biological target: Transcriptional repressor p66-alpha (UniProt Q86YP4); assay: as above
[11] = biological target: Transcriptional repressor p66-beta (UniProt Q8WXI9); assay: as above
Chain of Transcriptional repressor p66-beta (Q8WXI9 whole entry): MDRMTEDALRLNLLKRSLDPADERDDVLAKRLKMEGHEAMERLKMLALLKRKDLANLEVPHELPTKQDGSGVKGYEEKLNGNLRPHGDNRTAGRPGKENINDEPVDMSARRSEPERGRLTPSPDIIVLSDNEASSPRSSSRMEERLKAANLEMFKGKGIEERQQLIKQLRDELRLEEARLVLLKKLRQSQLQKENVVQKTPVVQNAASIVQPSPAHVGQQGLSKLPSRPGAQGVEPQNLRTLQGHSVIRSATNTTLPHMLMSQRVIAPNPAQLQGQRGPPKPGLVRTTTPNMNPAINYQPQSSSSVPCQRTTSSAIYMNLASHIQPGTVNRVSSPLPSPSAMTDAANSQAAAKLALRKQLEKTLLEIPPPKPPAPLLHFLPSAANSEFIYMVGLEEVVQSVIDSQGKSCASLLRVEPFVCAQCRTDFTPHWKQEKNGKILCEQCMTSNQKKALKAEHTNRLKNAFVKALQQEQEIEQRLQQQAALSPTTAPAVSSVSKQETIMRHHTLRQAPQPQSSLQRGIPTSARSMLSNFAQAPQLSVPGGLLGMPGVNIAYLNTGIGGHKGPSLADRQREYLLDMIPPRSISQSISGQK

[12] = biological target: Tyrosine-protein phosphatase non-receptor type 14 (UniProt Q15678); assay: as above
Histone deacetylase 1 [13] = biological target: Histone deacetylase 1 (UniProt Q13547); assay: cross-link between two proteins; affinity purification or IP with mass spectrometry; cross-linking mass spectrometry
[14] = biological target: Paired amphipathic helix protein Sin3a (UniProt Q96ST3); assay: cross-link between two proteins; cross-linking mass spectrometry
[15] = biological target: Pre-mRNA-splicing factor CWC25 homolog (UniProt Q9NXE8); assay: as above
[16] = biological target: Guanine nucleotide-binding protein G(i) subunit alpha-3 (UniProt P08754); assay: co-fractionation; co-fractionation; cross-linking mass spectrometry
[17] = biological target: Heat shock-related 70 kDa protein 2 (UniProt P54652); assay: as above
Tubulin alpha-3E chain = Tubulin alpha-3E chain (UniProt Q6PEY2); assay: as above
AP-2 complex subunit mu = AP-2 complex subunit mu (UniProt Q96CW1); assay: cross-link between two proteins; co-fractionation; cross-linking mass spectrometry
[18] = biological target: Proteasome subunit alpha type-5 (UniProt P28066); assay: as above
[19] = biological target: Proteasome subunit beta type-4 (UniProt P28070); assay: as above
[20] = biological target: Proteasome subunit beta type-7 (UniProt Q99436); assay: as above
Chain of Proteasome subunit beta type-7 (Q99436 whole entry): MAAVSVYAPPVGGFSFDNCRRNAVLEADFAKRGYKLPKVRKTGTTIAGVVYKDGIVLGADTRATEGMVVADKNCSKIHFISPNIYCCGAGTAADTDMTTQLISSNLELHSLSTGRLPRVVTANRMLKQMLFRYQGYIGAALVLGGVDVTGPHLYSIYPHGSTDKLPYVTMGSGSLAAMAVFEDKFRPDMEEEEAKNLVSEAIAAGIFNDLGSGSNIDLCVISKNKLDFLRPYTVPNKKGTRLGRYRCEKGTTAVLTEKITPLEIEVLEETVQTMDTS

[21] = biological target: Dolichyl-diphosphooligosaccharide--protein glycosyltransferase 48 kDa subunit (UniProt P39656); assay: cross-link between two proteins; affinity purification or IP with mass spectrometry; cross-linking mass spectrometry
14-3-3 protein epsilon = 14-3-3 protein epsilon (UniProt P62258); assay: cross-linking mass spectrometry
[22] = biological target: Calcineurin B homologous protein 1 (UniProt Q99653); assay: cross-linking mass spectrometry
[23] = biological target: Charged multivesicular body protein 1a (UniProt Q9HD42); assay: cross-linking mass spectrometry
Chain of Charged multivesicular body protein 1a (Q9HD42 whole entry): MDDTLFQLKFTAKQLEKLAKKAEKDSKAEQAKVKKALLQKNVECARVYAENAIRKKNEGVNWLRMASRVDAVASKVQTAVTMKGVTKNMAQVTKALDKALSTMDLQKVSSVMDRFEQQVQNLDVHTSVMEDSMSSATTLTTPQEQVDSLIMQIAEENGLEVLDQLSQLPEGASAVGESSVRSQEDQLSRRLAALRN

[24] = biological target: Charged multivesicular body protein 1b (UniProt Q7LBR1); assay: cross-linking mass spectrometry
[25] = biological target: Charged multivesicular body protein 3 (UniProt Q9Y3E7); assay: cross-linking mass spectrometry
Chain of Charged multivesicular body protein 3 (Q9Y3E7 whole entry): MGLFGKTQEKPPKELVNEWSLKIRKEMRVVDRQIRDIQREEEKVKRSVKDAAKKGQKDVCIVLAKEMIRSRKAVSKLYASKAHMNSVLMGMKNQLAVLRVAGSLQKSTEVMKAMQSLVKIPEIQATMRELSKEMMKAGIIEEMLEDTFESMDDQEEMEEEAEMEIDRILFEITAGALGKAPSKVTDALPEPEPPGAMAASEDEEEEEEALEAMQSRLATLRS

[26] = biological target: Charged multivesicular body protein 4b (UniProt Q9H444); assay: cross-linking mass spectrometry
[27] = biological target: Endoplasmic reticulum resident protein 44 (UniProt Q9BS26); assay: cross-linking mass spectrometry
Integrin beta-5 = Integrin beta-5 (UniProt P18084); assay: cross-linking mass spectrometry
Chain of Integrin beta-5 (P18084 whole entry): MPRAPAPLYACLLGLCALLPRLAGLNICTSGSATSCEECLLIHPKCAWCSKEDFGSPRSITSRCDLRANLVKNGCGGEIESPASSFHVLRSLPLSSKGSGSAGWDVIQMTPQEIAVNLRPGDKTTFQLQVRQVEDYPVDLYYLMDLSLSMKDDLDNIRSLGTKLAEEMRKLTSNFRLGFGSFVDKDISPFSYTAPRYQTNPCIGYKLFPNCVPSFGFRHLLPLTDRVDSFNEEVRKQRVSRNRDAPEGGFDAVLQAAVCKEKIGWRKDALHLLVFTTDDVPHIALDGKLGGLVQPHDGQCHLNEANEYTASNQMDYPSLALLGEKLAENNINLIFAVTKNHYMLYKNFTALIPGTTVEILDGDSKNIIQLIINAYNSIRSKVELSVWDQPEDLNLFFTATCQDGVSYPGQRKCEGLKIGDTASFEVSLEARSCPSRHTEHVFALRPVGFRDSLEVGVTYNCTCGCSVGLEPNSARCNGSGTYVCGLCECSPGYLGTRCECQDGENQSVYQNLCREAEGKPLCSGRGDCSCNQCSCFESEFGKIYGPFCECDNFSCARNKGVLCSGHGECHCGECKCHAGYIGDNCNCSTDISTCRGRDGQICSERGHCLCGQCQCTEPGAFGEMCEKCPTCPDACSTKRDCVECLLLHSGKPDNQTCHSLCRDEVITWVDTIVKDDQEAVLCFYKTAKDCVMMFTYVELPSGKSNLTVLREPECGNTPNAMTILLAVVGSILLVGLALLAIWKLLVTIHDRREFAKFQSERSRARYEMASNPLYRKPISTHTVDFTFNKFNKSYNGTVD

Laminin subunit gamma-1 = Laminin subunit gamma-1 (UniProt P11047); assay: cross-linking mass spectrometry
[28] = biological target: Splicing factor 3A subunit 1 (UniProt Q15459); assay: cross-linking mass spectrometry
[29] = biological target: Splicing factor 3B subunit 2 (UniProt Q13435); assay: cross-linking mass spectrometry
[30] = biological target: Splicing factor 3B subunit 5 (UniProt Q9BWJ5); assay: cross-linking mass spectrometry
Splicing factor 45 = Splicing factor 45 (UniProt Q96I25); assay: cross-linking mass spectrometry
Syntaxin-8 = Syntaxin-8 (UniProt Q9UNK0); assay: cross-linking mass spectrometry
[31] = biological target: U1 small nuclear ribonucleoprotein A (UniProt P09012); assay: cross-linking mass spectrometry
[32] = biological target: Vacuolar protein sorting-associated protein 16 homolog (UniProt Q9H269); assay: cross-linking mass spectrometry
[33] = biological target: Vacuolar protein sorting-associated protein 45 (UniProt Q9NRW7); assay: cross-linking mass spectrometry
[34] = biological target: Vesicle transport through interaction with t-SNAREs homolog 1A (UniProt Q96AJ9); assay: cross-linking mass spectrometry
Chain of Vesicle transport through interaction with t-SNAREs homolog 1A (Q96AJ9 whole entry): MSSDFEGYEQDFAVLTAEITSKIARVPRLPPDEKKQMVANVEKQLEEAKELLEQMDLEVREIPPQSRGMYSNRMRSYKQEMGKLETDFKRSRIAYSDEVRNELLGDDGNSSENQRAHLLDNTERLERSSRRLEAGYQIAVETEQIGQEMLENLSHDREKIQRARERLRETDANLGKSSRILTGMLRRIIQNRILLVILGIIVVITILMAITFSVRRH

[35] = biological target: Metastasis-associated protein MTA2 (UniProt O94776); assay: cross-link between two proteins; cross-linking mass spectrometry
[36] = biological target: Methyl-CpG-binding domain protein 3 (UniProt O95983); assay: as above
Plexin-A1 = Plexin-A1 (UniProt Q9UIW2); assay: as above
[37] = biological target: Polyadenylate-binding protein 3 (UniProt Q9H361); assay: as above
[38] = biological target: Probable serine carboxypeptidase CPVL (UniProt Q9H3G5); assay: as above
[39] = biological target: Proteasome subunit beta type-3 (UniProt P49720); assay: as above
[40] = biological target: Putative elongation factor 1-alpha-like 3 (UniProt Q5VTE0); assay: as above
[41] = biological target: Putative heat shock protein HSP 90-alpha A4 (UniProt Q58FG1); assay: as above
RNA-binding protein Raly = RNA-binding protein Raly (UniProt Q9UKM9); assay: as above
[42] = biological target: SIR2 antiphage-like protein 2 (UniProt Q9NWS6); assay: as above
[43] = biological target: Serine palmitoyltransferase 2 (UniProt O15270); assay: as above
[44] = biological target: Serine/threonine-protein kinase MARK2 (UniProt Q7KZI7); assay: as above
[45] = biological target: Splicing factor 3B subunit 2 (UniProt Q13435); assay: as above
[46] = biological target: Structural maintenance of chromosomes protein 3 (UniProt Q9UQE7); assay: as above
[47] = biological target: Succinate dehydrogenase [ubiquinone] flavoprotein subunit, mitochondrial (UniProt P31040); assay: as above
THO complex subunit 2 = THO complex subunit 2 (UniProt Q8NI27); assay: as above
THO complex subunit 3 = THO complex subunit 3 (UniProt Q96J01); assay: as above
Chain of THO complex subunit 3 (Q96J01 whole entry, one chain of several): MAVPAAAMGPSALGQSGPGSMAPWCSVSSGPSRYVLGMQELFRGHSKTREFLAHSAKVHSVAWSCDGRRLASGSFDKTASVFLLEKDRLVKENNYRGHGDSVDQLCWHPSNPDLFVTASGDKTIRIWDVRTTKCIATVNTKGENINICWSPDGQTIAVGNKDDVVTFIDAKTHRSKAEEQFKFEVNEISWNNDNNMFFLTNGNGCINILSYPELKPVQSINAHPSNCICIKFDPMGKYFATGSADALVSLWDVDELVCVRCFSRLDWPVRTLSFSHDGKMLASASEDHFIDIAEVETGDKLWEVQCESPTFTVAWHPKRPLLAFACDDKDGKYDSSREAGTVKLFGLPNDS

[48] = biological target: Transforming protein RhoA (UniProt P61586); assay: as above
[49] = biological target: V-type proton ATPase subunit D (UniProt Q9Y5K8); assay: as above

Chain of Histone deacetylase 1 (Q13547 whole entry): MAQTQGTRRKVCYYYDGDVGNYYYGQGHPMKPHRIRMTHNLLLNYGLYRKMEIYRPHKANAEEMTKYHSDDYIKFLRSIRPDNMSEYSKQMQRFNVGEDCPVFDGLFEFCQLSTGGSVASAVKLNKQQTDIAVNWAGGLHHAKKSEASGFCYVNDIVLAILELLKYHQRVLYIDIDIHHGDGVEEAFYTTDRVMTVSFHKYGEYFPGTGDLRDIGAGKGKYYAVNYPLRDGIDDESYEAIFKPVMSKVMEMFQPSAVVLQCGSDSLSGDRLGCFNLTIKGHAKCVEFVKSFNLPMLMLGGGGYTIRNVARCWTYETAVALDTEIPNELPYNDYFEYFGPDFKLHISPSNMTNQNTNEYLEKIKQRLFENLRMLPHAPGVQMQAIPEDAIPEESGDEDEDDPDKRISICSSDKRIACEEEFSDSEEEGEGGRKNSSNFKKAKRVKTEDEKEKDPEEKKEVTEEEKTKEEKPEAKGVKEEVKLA

ADP/ATP translocase 3, P12236
listed as a hit (Histone H2B type 1-M): yes

Collagen alpha-5(IV) chain, P29400
listed as a hit (Histone deacetylase 1 [1]): yes

Prohibitin 1, P35232
listed as a hit [2]: yes

Protein-L-isoaspartate(D-aspartate) O-methyltransferase, P22061
listed as a hit [3]: yes

Keratin, type II cytoskeletal 1, P04264
listed as a hit [4]: yes

Biogenesis of lysosome-related organelles complex 1 subunit 1, P78537
listed as a hit [5]: yes

B-cell receptor-associated protein 31, P51572
listed as a hit [6]: yes

Syntaxin-7, O15400
listed as a hit [7]: yes
listed as a hit (Zinc finger protein DPF3): yes

Metastasis-associated protein MTA1, Q13330
listed as a hit [8]: yes
listed as a hit [9]: yes
listed as a hit (Protein DOP1B): yes
listed as a hit [10]: yes
listed as a hit [11]: yes
listed as a hit [12]: yes
listed as a hit (Histone deacetylase 1 [13]): yes

Histone-binding protein RBBP7, Q16576
listed as a hit [14]: yes

Transcriptional repressor p66-beta, Q8WXI9
listed as a hit [15]: yes

Guanine nucleotide-binding protein G(i) subunit alpha-2, P04899
listed as a hit [16]: yes

Heat shock 70 kDa protein 6, P17066
listed as a hit [17]: yes

Tubulin beta-4B chain, P68371
listed as a hit (Tubulin alpha-3E chain): yes

AP-2 complex subunit alpha-1, O95782
listed as a hit (AP-2 complex subunit mu): yes

Proteasome subunit alpha type-7, O14818
listed as a hit [18]: yes

Proteasome subunit beta type-1, P20618
listed as a hit [19]: yes

Proteasome subunit alpha type-6, P60900
listed as a hit [20]: yes

Proteasome subunit beta type-3, P49720
listed as a hit [20]: yes

Calnexin, P27824
listed as a hit [21]: yes

Paired amphipathic helix protein Sin3b, O75182
listed as a hit (Histone deacetylase 1 [13]): yes

14-3-3 protein gamma, P61981
listed as a hit (14-3-3 protein epsilon): yes

Glycerol-3-phosphate acyltransferase 4, Q86UL3
listed as a hit [22]: yes

Charged multivesicular body protein 2a, O43633
listed as a hit [23]: yes
listed as a hit [24]: yes
listed as a hit [25]: yes
listed as a hit [7]: yes

Charged multivesicular body protein 1b, Q7LBR1
listed as a hit [23]: yes
listed as a hit [25]: yes

Programmed cell death 6-interacting protein, Q8WUM4
listed as a hit [26]: yes

Peroxiredoxin-4, Q13162
listed as a hit [27]: yes

Integrin alpha-V, P06756
listed as a hit (Integrin beta-5): yes

Laminin subunit beta-1, P07942
listed as a hit (Laminin subunit gamma-1): yes

Splicing factor 3A subunit 2, Q15428
listed as a hit [28]: yes

U2 small nuclear ribonucleoprotein A', P09661
listed as a hit [29]: yes

Splicing factor 3B subunit 3, Q15393
listed as a hit [30]: yes

U2 snRNP-associated SURP motif-containing protein, O15042
listed as a hit (Splicing factor 45): yes

Vesicle transport through interaction with t-SNAREs homolog 1B, Q9UEU0
listed as a hit (Syntaxin-8): yes

U2 small nuclear ribonucleoprotein B'', P08579
listed as a hit [31]: yes

Vacuolar protein sorting-associated protein 33A, Q96AX1
listed as a hit [32]: yes

Syntaxin-16, O14662
listed as a hit [33]: yes
listed as a hit [34]: yes

Alpha-soluble NSF attachment protein, P54920
listed as a hit [34]: yes

U3 small nucleolar RNA-interacting protein 2, O43818
listed as a hit [35]: yes

Metastasis-associated protein MTA2, O94776
listed as a hit [9]: yes
listed as a hit [36]: yes

Coiled-coil domain-containing protein 7, Q96M83
listed as a hit (Plexin-A1): yes

Polyadenylate-binding protein 4, Q13310
listed as a hit [37]: yes

Protein ZBED11, P0CF97
listed as a hit [38]: yes

Proteasome subunit beta type-5, P28074
listed as a hit [39]: yes

Elongation factor 1-beta, P24534
listed as a hit [40]: yes

Putative heat shock protein HSP 90-beta 2, Q58FF8
listed as a hit [41]: yes

RNA-binding Raly-like protein, Q86SE5
listed as a hit (RNA-binding protein Raly): yes

Protein disulfide-isomerase, P07237
listed as a hit [42]: yes

Serine palmitoyltransferase 1, O15269
listed as a hit [43]: yes

MAP/microtubule affinity-regulating kinase 3, P27448
listed as a hit [44]: yes

Microtubule-associated protein 1B, P46821
listed as a hit [45]: yes

Titin, Q8WZ42
listed as a hit [46]: yes

Homeobox protein Hox-B3, P14651
listed as a hit [47]: yes

Flotillin-2, Q14254
listed as a hit (THO complex subunit 2): yes

THO complex subunit 5, Q13769
listed as a hit (THO complex subunit 3): yes

Interferon-inducible double-stranded RNA-dependent protein kinase activator A, O75569
listed as a hit [11]: yes

Rho-related GTP-binding protein RhoC, P08134
listed as a hit [48]: yes

Frizzled-9, O00144
listed as a hit [49]: yes

Source: article doi:10.1101/2025.02.07.636106
